# Laboratory results: PubChem BioAssay
# Target: Pro-neuregulin-1, membrane-bound isoform (Homo sapiens) (UniProt Q02297)
# Experiment: small molecules binding neuregulin-1 protein – biochemical, small-molecule microarray, fluorescence 635/667, psychiatric disease protein project, primary screen (AID 1075);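 also: score combines 667 nm spot fluorescence with signal to noise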
# Details: NRG1 binding, 635 nm fluorescence, higher = more signal
# Sequence of Pro-neuregulin-1, membrane-bound isoform (Homo sapiens) (Q02297 whole entry, looked up, canonical isoform): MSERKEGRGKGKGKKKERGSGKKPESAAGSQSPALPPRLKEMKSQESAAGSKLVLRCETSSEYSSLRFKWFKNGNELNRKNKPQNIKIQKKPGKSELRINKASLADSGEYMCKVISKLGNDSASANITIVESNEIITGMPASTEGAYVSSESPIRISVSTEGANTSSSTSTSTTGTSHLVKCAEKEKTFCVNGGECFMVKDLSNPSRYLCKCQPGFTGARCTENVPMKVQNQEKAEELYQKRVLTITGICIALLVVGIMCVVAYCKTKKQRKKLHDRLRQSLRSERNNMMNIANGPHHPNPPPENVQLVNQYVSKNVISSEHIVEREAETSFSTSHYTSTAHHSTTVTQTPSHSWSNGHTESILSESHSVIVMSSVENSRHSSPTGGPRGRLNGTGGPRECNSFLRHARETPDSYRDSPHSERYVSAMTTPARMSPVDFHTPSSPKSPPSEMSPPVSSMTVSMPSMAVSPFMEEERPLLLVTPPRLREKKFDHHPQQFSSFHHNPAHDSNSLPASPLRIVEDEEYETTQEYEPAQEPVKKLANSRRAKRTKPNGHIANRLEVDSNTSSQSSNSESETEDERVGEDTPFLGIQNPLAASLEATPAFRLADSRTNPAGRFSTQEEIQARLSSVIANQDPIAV
row,SMILES,composite z-score
1,COCCCNC(=O)[C@@]1(Cc2ccccc2)COC(c2ccc(OCCCO)cc2)=N1,1.77
2,COC(=O)[C@]1(Cc2ccccc2CN=[N+]=[N-])N=C(c2ccc(OCCCO)cc2)O[C@@H]1c1ccccc1CN=[N+]=[N-],0.726
3,O=C1NC(=O)C2C1C=CC(C(O)c1ccc(-c3ccccc3)s1)N2Nc1ccccn1 (configuration not stated),1.27
4,C=C(C(=O)CC[C@H](OC(=O)c1cccnc1)c1ccc(OCCO)cc1)C(C)C,0.19
5,Cc1ccc(N2C(=O)c3ccccc3[C@](C)(C(=O)NC(C)C)[C@@H]2c2ccc(CO)cc2)nc1,-1.55
6,CCCCC=C[C@@H](NC(=O)CCc1ccccc1)c1ccccc1,1.23
7,C=CCC(OC(C)=O)[C@@H]1[C@@H](N(Cc2cccc3ccccc23)C(=O)c2ccc(C)cc2)c2cc(OCCCO)ccc2N1C(=O)c1ccc2ccccc2c1 (some centres not stated),-0.126
8,C[C@]12C(=O)N(CCCCCO)[C@@H]3C(=O)N(c4ccc(Cl)cc4)CC=CC31O[C@@H]1/C=C\CCCOC(=O)C12 (some centres not stated),-0.254
9,O=C1c2ccccc2[C@](Cc2ccccc2I)(C(=O)NCC(F)(F)F)[C@H](c2ccc(CO)cc2)N1Cc1ccccc1,1.12
10,O=C(O)[C@@]1(Cc2ccccc2)COC(c2ccc(OCCCO)cc2)=N1,1.19
11,COCCCNC(=O)[C@]1(Cc2ccccc2)N=C(c2ccc(OCCCO)cc2)O[C@@H]1c1ccccc1N=[N+]=[N-],0.725
12,COCCOC(=O)N1C(=O)[C@@]2(c3cc(C#Cc4ccc(OC)cc4)ccc31)[C@H](C(=O)N1CCc3cc(OC)c(OC)cc3C1)[C@H]1C(=O)O[C@H](c3ccccc3)[C@H](c3ccccc3)N1[C@@H]2c1ccc(OCCO)cc1,0.62
